Screening results from PubChem BioAssay.
CYP2C9 inhib: blockers of cytochrome P450 2C9 activity – biochemical, luminescence, ADME assay, primary screen | inhibition, % at 5 µM | CYP2C9 Supersomes, luciferin-H conversion | P11712 | 96,000 compounds, 20% hits | AID 777, 2007;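 active = blocking of liver enzyme CYP2C9 beyond about 50% at 5 µM, limit read from the data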
Target sequence (P11712 whole entry, looked up): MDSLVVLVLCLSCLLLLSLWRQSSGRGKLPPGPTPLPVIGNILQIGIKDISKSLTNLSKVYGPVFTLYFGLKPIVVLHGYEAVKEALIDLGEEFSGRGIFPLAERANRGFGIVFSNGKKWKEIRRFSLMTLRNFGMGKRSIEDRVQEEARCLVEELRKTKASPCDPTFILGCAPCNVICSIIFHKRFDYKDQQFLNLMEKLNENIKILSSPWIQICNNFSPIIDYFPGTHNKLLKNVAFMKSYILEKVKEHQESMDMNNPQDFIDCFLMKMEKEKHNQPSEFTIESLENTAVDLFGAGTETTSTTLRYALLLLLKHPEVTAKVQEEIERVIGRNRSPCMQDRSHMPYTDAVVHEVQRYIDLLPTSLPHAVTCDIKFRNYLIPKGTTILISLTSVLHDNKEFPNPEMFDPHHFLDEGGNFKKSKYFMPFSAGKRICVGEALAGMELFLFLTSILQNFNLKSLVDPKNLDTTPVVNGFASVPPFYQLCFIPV
D1 allo mod: D1 CRE-luciferase signal change, two-sided – cell-based, HEK293 D1, dopamine EC30, D1 allosteric modulator project, primary screen; 58,000 compounds, 5.9% hits; D(1A) dopamine receptor (Homo sapiens), P21728; AID 641, 2007; B-score at 10 µM; dopamine EC30 potentiation; actives deviate in either direction;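 active = luminescence count or its row- and column-corrected plate score outside the 99.7% band of the plate's sample wells, on either side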
CYP2C19 inh: blockers of cytochrome P450 2C19 activity – biochemical, luminescence, ADME assay, primary screen | CYP2C19 Supersomes, luciferin-H EGE luminescence, 30 min | inhibition, % at 5 µM | 96,000 compounds, 21% hits | AID 778, 2007;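 active = CYP2C19 inhibition above a set limit at 5 µM in the primary screen, cut at about 50% in these data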;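 note: plate controls were negative control wells for no effect and 2.5 mM tranylcypromine positive control for full effect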
DAT uptake mod: changed hDAT dopamine uptake under cocaine IC80, either direction, primary screen, cocaine antagonist project, cell-based, LLC-PK1 hDAT, [14C]-dopamine uptake, MLSMR; AID 449768, 2010; LLC-PK1 hDAT cells, [14C]-dopamine uptake with cocaine IC80; actives deviate in either direction; 110,000 compounds, 1.3% hits; Sodium-dependent dopamine transporter (Homo sapiens), Q01959; B-score at 10 µM;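 active = Z score or B-score, a plate-position-corrected score, falls beyond the plate's 99.7% confidence bounds, in either direction; inactive = both scores lie inside the 99.7% bounds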;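 note: scored against the spread of the other compound wells on the same plate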
CYP2C19 act: human CYP2C19 activators, primary screen, biochemical, luminescence; activation factor at 5 µM; 96,000 tested, under 10 active; AID 1025, 2008; Cytochrome P450 2C19 (Homo sapiens), P33261; recombinant CYP2C19, luciferin-H EGE luminescence; stronger effect = higher value; 0 = fully inhibited enzyme, 1 = untreated enzyme;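 active = activation factor of at least 2 at 5 µM in the primary screen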;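 note: 0 = wells with 2.5 mM tranylcypromine and 1 = vehicle-only wells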
CYP2C9 activ: human CYP2C9 activators, primary screen, biochemical, luminescence | recombinant CYP2C9, luciferin-H conversion; stronger effect = higher value; factor 1 = untreated enzyme, 0 = blocked | AID 1024, 2008 | activation factor at 5 µM | 96,000 compounds, 1.4% hits;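 active = activation factor of 2 or more for CYP2C9 at a 5 µM dose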;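 note: 0 = sulfaphenazole-blocked wells and 1 = vehicle-only wells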
Starred values were filed as active, the others as inactive; x = not tested or not shown. This is a sample that favours compounds with a hit; in the whole collection about 28% have one here.

SMILES	CYP2C9 inhib	D1 allo mod	CYP2C19 inh	DAT uptake mod	CYP2C19 act	CYP2C9 activ
O=c1cnn(-c2ccccc2)c(-c2ccccc2)c1	31	x	-2	-0.58	1	0.7
COC(=O)C1=C(N)Oc2cc(C)n(CC3CCCO3)c(=O)c2C1c1ccc(Cl)cc1 (configuration not stated)	57*	-0.18	67*	0.44	0.3	0.4
Cc1ccc(C)c(N2CCN(C(=O)c3cn(C)c4ccc(S(=O)(=O)N(C)C)cc4c3=O)CC2)c1	3	x	38	0.61	0.6	1
CCOc1cc(CNC(C)(C)CO)cc(Br)c1OCc1ccc(Cl)cc1Cl	-2	x	1	2.5*	1	1
COC(=O)Nc1sc2c(c1C(=O)N1CCOCC1)CCC(C)C2 (configuration not stated)	-8	0.56	1	-0.21	1	1.1
Cc1cc(Br)cn2ccnc12	-18	x	-14	x	1.1	1.2
O=S(=O)(c1ccc2c(c1)OCCO2)N1CCC(n2cnc3cc(F)ccc32)CC1	43	-1.2	78*	1.6	0.2	0.6
Cc1cc(C)c2c(c1)OC(O)(C(F)F)CC2=O (configuration not stated)	-43	-0.48	88*	-0.68	0.1	1.4
O=C(Cn1nnc(-c2ccccc2Cl)n1)N1CCN(S(=O)(=O)c2ccc(Cl)cc2)CC1	11	0.031	12	0.073	0.9	0.9
CCOC(=O)c1cc2c(C)n(-c3ccc(OCC)cc3)c(C)c2ccc1=O	20	x	64*	0.78	0.4	0.8
Cn1cccc1C(=O)NC(=O)COC(=O)C12CC3CC(CC(O)(C3)C1)C2	29	x	17	-0.37	0.8	0.7
O=C(NCc1ccco1)c1nnc(Cc2ccc(F)cc2)o1	x	x	x	-0.7	x	x
OCCSc1c(F)c(SCCO)c(SCCO)c(F)c1SCCO	70*	0.31	40	-0.46	0.6	0.3
COc1ccc2c(c1)c1ncn(CCN3CCNCC3)c(=O)c1n2C	5	x	4	0.43	1	0.9
O=C(Nc1ccccc1)C1=C[C@@H](c2ccc(C(F)(F)F)cc2)C[C@@H](OCc2ccc(CO)cc2)O1	x	x	x	-0.056	x	x
COc1ccc(N=C2C(=O)Nc3c(C)cccc32)cc1	5	-0.024	-2	0.63	1	0.9
Cc1nc2c(-c3ccccc3)c(C)nn2c(C)c1CCC(=O)O	24	1.6	27	0.36	0.7	0.8
CC1CCN(C(=O)COC(=O)[C@H](C)NS(=O)(=O)/C=C/c2ccccc2)CC1	-64	x	37	-0.39	0.6	1.6
COc1ccc(-n2c(=O)c3ccccc3n(CC(=O)Nc3cc(C)on3)c2=O)cc1OC	26	x	8	-0.061	0.9	0.7
Cc1ccccc1NC(=O)CSc1nc(N)c(C#N)c(-c2cccs2)c1C#N	53*	3.4	62*	0.077	0.4	0.5
Cc1ccc(CC(=O)N2CCN(c3ccccn3)CC2)cc1	87*	x	98*	0.17	0	0.1
CC(C)CN1CCC(C(=O)NCC2CCCO2)CC1 (configuration not stated)	x	x	x	-0.65	x	x
CCOC(=O)c1c(C)[nH]c(=S)c(C#N)c1-c1ccc(OC)cc1	78*	x	39	-0.011	0.6	0.2
Cn1c(CS(=O)Cc2c(Cl)cccc2Cl)nnc1SCc1c(Cl)cccc1Cl (configuration not stated)	34	x	55*	0.86	0.4	0.7
O=C(NCCCN1CCOCC1)c1cc2cc(Cl)cc(Cl)c2oc1=O	x	-0.35	x	x	x	x
